Test results reported in PubChem BioAssay.
Active and inactive are the calls of the source.

Columns and labels:
[1] = A549 cell viability effects, profiling panel, calcein-AM fluorescence, 48 h, basal (AID 1162); conditions: higher = more signal; note: test concentration not given here
[2] = adipocyte viability effects, profiling panel, cell-based, 3T3-L1 adipocytes, calcein-AM fluorescence, 48 h, basal (AID 1163); conditions: 3T3-L1 adipocytes viability, higher = more signal; note: test concentration not given here
[3] = HepG2 cell viability effects, profiling panel, calcein-AM fluorescence, 48 h, basal (AID 1164); conditions: higher = more signal; note: test concentration not given here
[4] = MM1S cell viability effects, profiling panel, calcein-AM fluorescence, 48 h, basal (AID 1165); conditions: higher = more signal;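 note: viability of MM1S multiple myeloma cells under basal unstimulated conditions; test concentration not given here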
[5] = basal RPMI8226 viability, no added stimulus, profiling panel, cell-based, calcein-AM fluorescence, 48 h, PK04 Diversity Set (AID 1166); conditions: RPMI8226 myeloma viability, higher = more signal;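 note: cells grown under basal conditions without added stimulus; test concentration not given here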
[6] = basal HepG2 mitochondrial membrane potential changes, profiling panel, cell-based, JC-1 fluorescence, 24 h, 100 nL compound (AID 1167); conditions: higher = more signal; note: test concentration not given here
[7] = basal 3T3-L1 adipocyte mitochondrial potential changes, profiling panel, cell-based, JC-1 fluorescence, 3T3-L1 adipocytes, 24 h, 100 nL compound (AID 1168); conditions: JC-1 mitochondrial fluorescence, higher = more signal, called active from +8 up or from −8 down; note: test concentration not given here
[8] = basal RPMI8226 mitochondrial membrane potential changes, profiling panel, cell-based, JC-1 fluorescence, 24 h, 100 nL compound (AID 1169); conditions: RPMI8226 myeloma, JC-1 mitochondrial potential fluorescence, higher = more signal; note: test concentration not given here
[9] = basal MM1S mitochondrial membrane potential changes, profiling panel, cell-based, JC-1 fluorescence, 24 h, 100 nL compound (AID 1170); conditions: higher = more signal; note: test concentration not given here
[10] = A549 lung cancer cell viability effects, profiling panel, resazurin fluorescence, 24 h, PK04 Diversity Set (AID 1171); conditions: higher = more signal, called active from +8 up or from −8 down; note: test concentration not given here
[11] = HepG2 liver cancer cell viability effects, profiling panel, resazurin fluorescence, 24 h, PK04 Diversity Set (AID 1172); conditions: higher = more signal; note: test concentration not given here
[12] = basal S. cerevisiae growth modulation, no modifier, primary screen, OD600, strain BY4716, 24 h, basal condition (AID 1173); conditions: OD600, 24 h, higher = more signal, called active from +8 up or from −8 down
[13] = MM1S myeloma cell viability, profiling panel, resazurin fluorescence, basal, 24 h, PK04 Diversity Set (AID 1174); conditions: higher = more signal, called active from +8 up or from −8 down;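 note: MM1S multiple myeloma cell line; test concentration not given here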
[14] = target: Dihydroorotate dehydrogenase (quinone), mitochondrial (Plasmodium falciparum (isolate 3D7)) (UniProt Q08210); test: PfDHODH enzyme inhibitors, primary screen, biochemical, C-terminal His tag, absorbance 600 nm (AID 1175); conditions: DCIP absorbance 600 nm, higher = more signal, called active from +8 up or from −8 down;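 note: recombinant parasite enzyme with a five histidine tag at its C terminus; test concentration not given here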
Dihydroorotate dehydrogenase (quinone), mitochondrial (Plasmodium falciparum (isolate 3D7)), sequence (Q08210 whole entry, looked up): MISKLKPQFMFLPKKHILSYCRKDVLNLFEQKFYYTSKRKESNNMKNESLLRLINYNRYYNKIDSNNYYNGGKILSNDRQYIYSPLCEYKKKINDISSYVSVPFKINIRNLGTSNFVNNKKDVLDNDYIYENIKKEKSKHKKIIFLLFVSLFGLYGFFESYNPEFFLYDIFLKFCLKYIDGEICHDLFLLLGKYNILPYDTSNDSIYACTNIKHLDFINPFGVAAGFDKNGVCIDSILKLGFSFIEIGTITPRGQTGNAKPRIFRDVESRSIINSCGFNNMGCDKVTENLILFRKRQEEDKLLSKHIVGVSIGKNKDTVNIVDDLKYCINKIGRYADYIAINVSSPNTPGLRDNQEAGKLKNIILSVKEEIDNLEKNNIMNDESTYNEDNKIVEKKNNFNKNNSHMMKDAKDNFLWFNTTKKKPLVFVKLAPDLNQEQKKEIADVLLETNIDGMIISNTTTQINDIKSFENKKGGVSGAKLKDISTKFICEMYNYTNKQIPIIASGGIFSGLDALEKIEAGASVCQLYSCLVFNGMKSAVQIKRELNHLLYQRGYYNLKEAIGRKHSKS

[15] = S. cerevisiae RM11-1a growth modifiers, primary screen, strain RM11-1a, OD600, basal, 24 h (AID 1177); conditions: OD600, 24 h, higher = more signal, called active from +8 up or from −8 down;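 note: cultures grown under basal conditions with no added stressor; test concentration not given here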
[16] = E. coli acrAB mutant growth effects, primary screen, E. coli filamentation inducers, strain DRC39, OD650, 24 h (AID 1178); conditions: higher = more signal, called active from +8 up or from −8 down;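 note: growth measured as culture turbidity by optical density at 650 nm; test concentration not given here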
[17] = E. coli acrAB mutant growth effects, primary screen, E. coli filamentation inducers, strain DRC39, OD650, 48 h (AID 1179);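 note: screen aims at cell division blockers that make cells filament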; conditions: E. coli DRC39 delta-acrAB growth, higher = more signal, called active from +8 up or from −8 down
[18] = RPMI8226 myeloma cell viability, profiling panel, resazurin fluorescence, basal, 24 h, PK04 Diversity Set (AID 1180); conditions: higher = more signal;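 note: RPMI8826 multiple myeloma cell line at 5000 cells per well; test concentration not given here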
[19] = target: E3 ubiquitin-protein ligase XIAP (Homo sapiens) (UniProt P98170); test: XIAP binders, primary screen, biophysical, small-molecule microarray, fluorescence 635 nm (AID 1181); conditions: small-molecule microarray binding, higher = more signal;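 note: score merges 667 nm emission and signal to noise over triplicate slides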
E3 ubiquitin-protein ligase XIAP (Homo sapiens), sequence (P98170 whole entry, looked up): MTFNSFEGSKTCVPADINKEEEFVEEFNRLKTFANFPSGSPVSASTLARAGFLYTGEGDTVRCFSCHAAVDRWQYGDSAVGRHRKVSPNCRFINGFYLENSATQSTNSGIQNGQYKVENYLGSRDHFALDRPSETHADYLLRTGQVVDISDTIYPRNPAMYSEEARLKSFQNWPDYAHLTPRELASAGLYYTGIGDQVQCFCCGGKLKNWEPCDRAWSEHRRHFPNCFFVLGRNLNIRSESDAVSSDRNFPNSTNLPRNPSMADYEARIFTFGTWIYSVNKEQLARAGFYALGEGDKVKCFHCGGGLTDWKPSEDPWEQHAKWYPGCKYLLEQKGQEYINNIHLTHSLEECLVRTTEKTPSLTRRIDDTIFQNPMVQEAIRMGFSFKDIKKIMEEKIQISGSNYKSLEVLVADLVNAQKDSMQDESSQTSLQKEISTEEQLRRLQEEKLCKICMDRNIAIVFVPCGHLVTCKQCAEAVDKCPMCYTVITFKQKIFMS

SMILES | z-score [1] | z-score [2] | z-score [3] | z-score [4] | z-score [5] | z-score [6] | z-score [7] | z-score [8] | z-score [9] | z-score [10] | z-score [11] | z-score [12] | z-score [13] | composite z-score [14] | z-score [15] | z-score [16] | z-score [17] | z-score [18] | composite z-score [19]
COc1cc(CO)cc(I)c1O[C@H]1C=C(C(=O)NCCO)C[C@@H](NCCc2c[nH]c3ccccc23)[C@@H]1O | 1.74 | -0.335 | 0.0706 | -0.68 | -0.391 | -1.01 | 1.01 (inactive) | 0.166 | -0.389 | 0.279 (inactive) | 0.507 | -8.04 (active) | 0.221 (inactive) | 1.23 (inactive) | 0.216 (inactive) | 2.21 (inactive) | -0.41 (inactive) | 0.848 | -0.242
CN1C2C=C(c3ccc(CO)cc3)C(C3C(=O)N(C(N)=O)C(=O)C32)C1c1cccs1 (stereo not given) | 0.555 | 1.64 | -0.542 | 0.31 | 1.07 | 0.171 | 0.497 (inactive) | -0.21 | 0.491 | 0.567 (inactive) | 0.935 | -1.28 (inactive) | 1.05 (inactive) | 0.683 (inactive) | 1.19 (inactive) | 1.09 (inactive) | 0.798 (inactive) | 0.898 | -0.337
C=CCC(OC(C)=O)[C@@H]1[C@@H](N(Cc2cc3ccccc3o2)C(=O)Cc2ccc(F)cc2)c2cc(OCCCO)ccc2N1C(=O)c1ccc(-c2ccccc2)cc1 (stereo not given in full) | 1.79 | 0.0893 | 1.01 | 0.661 | 0.708 | 2.84 | 0.756 (inactive) | 0.602 | 0.0416 | 1.18 (inactive) | 1.13 | -0.588 (inactive) | -0.518 (inactive) | -0.177 (inactive) | -0.157 (inactive) | 1.17 (inactive) | 0.845 (inactive) | 0.673 | -0.332
CCOC(=O)C[C@H]1[C@H](OC(=O)c2ccccc2-c2ccccc2)[C@@H](NC(=O)C2CCCCC2)c2cc(OCCCO)ccc2N1C(=O)c1ccccc1 | -0.675 | 1.22 | -0.294 | -0.402 | -1.33 | 3.59 | 0.75 (inactive) | -0.545 | 0.109 | -0.0403 (inactive) | -0.206 | -0.686 (inactive) | 0.609 (inactive) | 0.684 (inactive) | 1.33 (inactive) | 2.32 (inactive) | 1.37 (inactive) | 0.737 | -0.0351
CN(C)CCCC[C@@H]1NC(=O)[C@@H]2C[C@H](C(=O)NCCCCCNC(=O)CS)[C@H](c3ccc(O)cc3)N2C1=O | 0.748 | 0.387 | -1.02 | -0.0855 | 0.262 | 1.61 | 0.642 (inactive) | -0.238 | 0.422 | -0.207 (inactive) | -0.23 | -0.312 (inactive) | 1.01 (inactive) | -1.38 (inactive) | -1.13 (inactive) | 0.964 (inactive) | 0.809 (inactive) | 0.975 | 0.104
COc1cccc([C@@H]2[C@@H](C)CC[C@H]3C(=O)N4[C@H](c5cccc(OC)c5)[C@@H](C)CC[C@H]4C(=O)N23)c1 | 2.04 | 0.512 | 0.761 | 0.656 | 1.34 | 1.51 | 0.891 (inactive) | -0.395 | 1.13 | 1.51 (inactive) | 1.96 | -2.76 (inactive) | 1.24 (inactive) | -1.35 (inactive) | -3.28 (inactive) | 0.697 (inactive) | -1.17 (inactive) | 1.42 | -0.0599
CO[C@H]1O[C@H](CO)[C@@H](OC(=O)Nc2ccc(Oc3ccccc3)cc2)[C@H](OC(=O)Nc2ccccc2-c2ccccc2)[C@H]1OC(=O)Nc1ccccc1-c1ccccc1 | -4.22 | 1.59 | -4.47 | -3.39 | -4.01 | -1.37 | 1.64 (inactive) | -0.646 | -1.81 | -4.85 (inactive) | -2.96 | 1.94 (inactive) | -3.97 (inactive) | -0.326 (inactive) | 4.09 (inactive) | 0.275 (inactive) | -0.534 (inactive) | -2.5 | 0.344
CO[C@@H]1COC(=O)[C@@H]2CCCN2C(=O)CC=C[C@@H](C)[C@H](OC)COC(=O)[C@@H]2CCCN2C(=O)CC=C[C@H]1C | 0.798 | 0.185 | 1.21 | 0.283 | 0.142 | -0.123 | 1.15 (inactive) | -0.695 | 2.22 | 1.82 (inactive) | 0.929 | -1.45 (inactive) | 1.31 (inactive) | 0.319 (inactive) | -0.553 (inactive) | 1.65 (inactive) | 0.987 (inactive) | 0.0475 | -0.02
C=CC[C@]1(C(=O)O)N=C(c2ccc(OCCCO)cc2)O[C@H]1c1ccccc1 | 0.0248 | 1.88 | 0.0696 | -0.394 | -0.512 | 0.801 | 0.0186 (inactive) | -0.755 | 1.29 | 0.692 (inactive) | 0.734 | -2.31 (inactive) | 1.63 (inactive) | 1.51 (inactive) | 0.344 (inactive) | 2.94 (inactive) | 1.25 (inactive) | 1.77 | 0.109
CCOC(=O)[C@H]1C/C=C/C[C@H](C(=O)OCC)C(=O)O[C@H]2[C@@H](OC)O[C@H](CO)[C@@H](OC(=O)Nc3ccc(Br)cc3)[C@@H]2OC1=O | -4.47 | -0.34 | -5.12 | -3.28 | -4.16 | -3.44 | 2.89 (inactive) | -0.948 | -1.83 | -7.29 (inactive) | -6.68 | -1.68 (inactive) | -9.26 (active) | -1.48 (inactive) | 0.424 (inactive) | 1.65 (inactive) | 1.93 (inactive) | -7.26 | 0.0223
C=CCNC(=O)[C@H]1[C@@H]2C(=O)O[C@@H](c3ccccc3)[C@@H](c3ccccc3)N2[C@@H](c2ccc(O)cc2)[C@]12C(=O)Nc1ccc(C#CCNC(N)=O)cc12 | 0.294 | 0.57 | -0.348 | -0.778 | -0.144 | -0.0995 | -0.0287 (inactive) | 0.424 | 0.716 | 0.999 (inactive) | 0.435 | -0.558 (inactive) | 0.476 (inactive) | -0.438 (inactive) | -0.381 (inactive) | 0.574 (inactive) | 0.771 (inactive) | 0.917 | 0.0223
CCN1C(C)=C(C(=O)OC)[C@@H](c2ccccc2)N2C(=O)[C@@]3(C(=O)OC)O[C@@]12[C@@H]1C(=O)CCC[C@@H]13 | -0.195 | 0.955 | -0.369 | 0.853 | 0.476 | 0.638 | 0.881 (inactive) | 0.538 | 0.29 | 0.282 (inactive) | 0.584 | -0.99 (inactive) | 1.03 (inactive) | -1.39 (inactive) | 0.989 (inactive) | -0.275 (inactive) | -0.0144 (inactive) | 0.835 | 0.111
CO[C@H]1COC(=O)CC=C[C@@H](C)COC(=O)[C@@H](C)NC(=O)CC=C[C@@H]1C | 0.43 | 0.688 | 1.37 | 0.344 | 0.615 | 1.24 | 1.87 (inactive) | -0.258 | 1.52 | 0.372 (inactive) | 0.931 | -2.02 (inactive) | 1.13 (inactive) | -0.0214 (inactive) | -4.97 (inactive) | 0.236 (inactive) | -1.28 (inactive) | 0.181 | -0.216
CO[C@H]1O[C@H](CO)[C@@H](OC(=O)Nc2ccccc2)[C@H](OC(=O)Nc2ccc3c(c2)OCO3)[C@@H]1OC(=O)Nc1ccc2c(c1)OCO2 | 0.307 | 0.85 | 0.17 | -1.51 | -0.735 | -0.493 | 2.84 (inactive) | 0.105 | 0.327 | -0.429 (inactive) | -0.667 | -0.0273 (inactive) | 0.238 (inactive) | -0.167 (inactive) | 1.21 (inactive) | 1.84 (inactive) | 0.228 (inactive) | -0.365 | 0.136
COCCCNC(=O)[C@@]1(Sc2ccc(C)cc2)CC(=O)N(Cc2cc(C(F)(F)F)cc(C(F)(F)F)c2)[C@@H]1c1ccc(CO)cc1I | 0.697 | 1.34 | -0.632 | -2.24 | -2.34 | 0.0901 | 0.135 (inactive) | -0.00613 | -0.315 | 0.555 (inactive) | -0.125 | -3.95 (inactive) | -2.01 (inactive) | -0.625 (inactive) | -2.16 (inactive) | 0.818 (inactive) | 0.328 (inactive) | -1.2 | 0.0425
